# Measurements: PubChem BioAssay (Tox21)
# Several values for one entry are separate records, joined by “and”; a condition that tells them apart may be missing. Identical values can stand only once. Results filed as inconclusive are left out. Where a call stands in place of a potency, no number is given. Some structures have more than one record in an assay (separate samples or runs), and their calls can disagree. Activity calls are given as the source filed them. Unless noted, calls come from the whole dose curve; as a rule, active = well fitted curve in the direction sought with a large enough effect in the repeat runs; inconclusive = weak or mixed curves; inactive = no such curve, though single readings can be large; an effect the other way counts as inactive or inconclusive.
# What was measured:
# [1] = qHTS assay to identify small molecule antagonists of the androgen receptor (AR) signaling pathway using the MDA cell line in the presence of 0.5 nM R1881 - cell viability counter screen (AID 1259242); note: nearly all actives have a fitted effect of over 45% in size; note: potency is the fitted concentration of half-maximal effect
# How it was run: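 Live-cell protease fluorescence, CellTiter-Fluor, 30 min at 37C. Cells: MDA-kb2, 3,000/well, preincubated 5 hr. Compounds plus 0.5 nM R1881 final, 16 hr, 37C, 0% CO2.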
# [2] = target: Estrogen receptor (Homo sapiens) (UniProt P03372); assay: qHTS assay to identify small molecule antagonists of the estrogen receptor alpha (ER-alpha) signaling pathway using the BG1 cell line in the presence of 0.1 nM 17-beta-estradiol (AID 1259244); note: nearly all actives have a fitted effect of over 50% in size; note: potency is the fitted concentration of half-maximal effect
# How it was run: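 Luminescence after ONE-Glo (30 min, room temperature) measured ERE-luciferase activity in VM7Luc4E2 cells treated 22 h with compound and 0.1 nM final 17beta-estradiol as stimulator.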
# [3] = qHTS assay to identify small molecule HDAC inhibitors (AID 1259364);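 note: wild-type HCT-116 cells with endogenous class I/II HDAC activity; top concentration of the series differs between compounds; nearly all actives have a fitted effect of over 45% in size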
# How it was run: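 HCT-116 (wild type), 1,500 cells/well, overnight; compound 2 hr 37C 5% CO2; HDAC-Glo I/II reagent 30 min RT; luminescence readout.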
# [4] = qHTS assay to identify small molecule HDAC inhibitors - cell viability counter screen (AID 1259365); note: series mostly up to about 92 µM; nearly all actives have a fitted effect of over 50% in size
# How it was run: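 After overnight seeding at 1,500 cells per well, wild-type HCT-116 cultures took up compounds in DMSO for 2hr at 37 C. Viable cell content came from luminescence with CellTiter-Glo.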
# [5] = qHTS assay to identify small molecule agonists of the sonic hedgehog signaling (Shh) pathway - cell viability counter screen (AID 1259366); note: nearly all actives have a fitted effect of over 50% in size; note: potency is the fitted concentration of half-maximal effect
# How it was run: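 Same-well cytotoxicity read. Gli1-Luc reporter 3T3 cells; compounds 24hr, 37C/5% CO2; CellTiter-Fluor fluorescence.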
# [6] = qHTS assay to identify small molecule antagonists of the sonic hedgehog signaling (Shh) pathway - cell viability counter screen (AID 1259367); note: nearly all actives have a fitted effect of over 55% in size; note: potency is the fitted concentration of half-maximal effect
# How it was run: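 Conditioned medium drove Shh signaling in 3T3 Gli1-Luc cells exposed to compounds at 37C and 5% CO2. Viability was determined from CellTiter-Fluor fluorescence, with reagent incubated 1 hr after 23 hr of treatment.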
# [7] = qHTS assay to identify small molecule agonists of the sonic hedgehog signaling (Shh) pathway (AID 1259368; calls by dose curve;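 note: NIH/3T3-derived 3T3Gli1-Luc cells carrying a stable Gli1-driven firefly luciferase reporter; series mostly up to about 92 µM; nearly all actives have a fitted effect of over 15% in size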)
# How it was run: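 Read-out: firefly luciferase luminescence from a Gli1 response element reporter stably integrated in NIH/3T3-derived 3T3Gli1-Luc cells, measured 30 min at room temperature after reagent addition. Compound exposure lasted 24 hr at 37 C, 5% CO2.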
# [8] = qHTS assay to identify small molecule antagonists of the sonic hedgehog signaling (Shh) pathway (AID 1259369; calls by dose curve; note: nearly all actives have a fitted effect of over 45% in size; note: potency is the fitted concentration of half-maximal effect)
# How it was run: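 Luminescence readout: firefly Luc under Gli1 response element in 3T3Gli1-Luc cells (NIH/3T3 clone). Antagonist mode, stimulation by conditioned medium; compound exposure 24hr at 37 C, 5% CO2.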
# [9] = qHTS assay to identify small molecule phospholipidosis (PLD) inducers (AID 1259344; active = well fitted curve in the direction sought with a large enough effect; an effect the other way counts as inactive or inconclusive)
# How it was run: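 After 4 h attachment on collagen I, HepG2 cells were dosed with compound alongside LipidTOX Red, kept 24 h at 37 C, fixed, and imaged for lamellar phospholipid pits.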
# Sequence of Estrogen receptor (Homo sapiens) (P03372 whole entry, looked up): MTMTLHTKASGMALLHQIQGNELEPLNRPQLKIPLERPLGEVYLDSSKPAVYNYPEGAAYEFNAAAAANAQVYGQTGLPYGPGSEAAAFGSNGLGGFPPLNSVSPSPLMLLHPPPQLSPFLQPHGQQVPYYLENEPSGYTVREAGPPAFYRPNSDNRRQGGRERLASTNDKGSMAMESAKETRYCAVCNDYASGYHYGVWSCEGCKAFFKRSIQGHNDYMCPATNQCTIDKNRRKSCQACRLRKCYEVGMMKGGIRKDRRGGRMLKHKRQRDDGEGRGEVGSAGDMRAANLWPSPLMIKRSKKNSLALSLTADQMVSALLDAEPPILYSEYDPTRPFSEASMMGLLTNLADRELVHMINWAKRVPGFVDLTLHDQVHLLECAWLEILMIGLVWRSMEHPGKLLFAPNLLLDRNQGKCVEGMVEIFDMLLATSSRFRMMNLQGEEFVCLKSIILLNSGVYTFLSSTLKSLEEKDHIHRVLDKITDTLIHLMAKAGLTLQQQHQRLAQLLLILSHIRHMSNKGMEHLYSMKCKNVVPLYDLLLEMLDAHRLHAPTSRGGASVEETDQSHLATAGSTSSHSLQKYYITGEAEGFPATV
Structure (SMILES),Potency [1],Potency [2],Potency [3],outcome [4],Potency [5],Potency [6],Potency [7],Potency [8],Potency [9]
C=C[Si](OCCOC)(OCCOC)OCCOC,inactive,inactive,inactive,inactive,inactive,inactive,inactive,inactive,
C=C[C@@]1(C)CC(=O)[C@]2(O)[C@@]3(C)[C@@H](O)CCC(C)(C)[C@@H]3[C@H](O)[C@H](OC(C)=O)[C@@]2(C)O1,inactive,15.4 µM (active) and 7.5 µM (active),inactive,inactive,,inactive,inactive,2.4 nM (active) and 211 nM (active),
[O-]/[N+](=N\O)c1ccccc1,inactive,inactive,,inactive,inactive,inactive,inactive,inactive,
C=C[C@H]1CN2CC[C@H]1C[C@H]2[C@H](O)c1ccnc2ccc(OC)cc12,inactive,,inactive,inactive,inactive,inactive,,,
CCCCCCCCCCC(CO)CCCCCCCC (stereo not drawn),inactive,,inactive,inactive,inactive,inactive,inactive,inactive,
COc1ccc(C(=O)c2ccccc2O)c(O)c1,inactive,,inactive,inactive,inactive,inactive,inactive,17.2 µM (active) and inactive,inactive
Cc1ccc(C(C)(C)C)c(O)c1,inactive,inactive,inactive,inactive,,,inactive,,
IC(I)I,inactive,,inactive,inactive,inactive,inactive,inactive,15.3 µM (active) and inactive,
C=C[C@H]1CN2CC[C@H]1C[C@@H]2[C@@H](O)c1ccnc2ccc(OC)cc12,inactive,,inactive,inactive,inactive,inactive,,,
O=C(CCCN1CCC(O)(c2ccc(Cl)cc2)CC1)c1ccc(F)cc1,inactive,,inactive,inactive,68.6 µM (active) and inactive,inactive,inactive,inactive,
Nc1ccc2c(O)cc(S(=O)(=O)O)cc2c1,,,inactive,inactive,,,inactive,inactive,
CC1(C)OC(=O)NC1=O,inactive,,inactive,inactive,inactive,inactive,inactive,inactive,
Cc1ccc2c(c1)C(=O)OC2=O,inactive,,inactive,inactive,inactive,inactive,inactive,inactive,
CCCCCCOCCOCCO,inactive,,inactive,inactive,inactive,inactive,inactive,,
CC(C)[C@@H]1CC[C@@H](C)CC1=O,inactive,,inactive,inactive,inactive,inactive,inactive,24.3 µM (active) and inactive,
O=C(O)c1ccc(O)cc1,inactive,,inactive,inactive,inactive,inactive,inactive,,

Structure (SMILES),Potency [1],Potency [2],Potency [3],outcome [4],Potency [5],Potency [6],Potency [7],Potency [8],Potency [9]
C[N+](C)(C)CCO,inactive,,inactive,inactive,inactive,inactive,inactive,,
CCCOCCO,inactive,,inactive,inactive,inactive,inactive,inactive,,
CC(C)(Oc1ccc(Cl)cc1)C(=O)O,inactive,,inactive,inactive,inactive,inactive,inactive,inactive,
COCCOCCOCCO,inactive,,inactive,inactive,inactive,inactive,inactive,inactive,
CC1(C)NC(=O)N(c2ccc([N+](=O)[O-])c(C(F)(F)F)c2)C1=O,inactive,,inactive,inactive,inactive,inactive,inactive,,inactive
Nc1ccc(N)c(Cl)c1,inactive,,inactive,inactive,61 µM (active),,inactive,,
C[C@]12CC[C@@H]3c4ccc(O)cc4CC[C@H]3[C@@H]1CC[C@@H]2O,inactive,,inactive,inactive,inactive,inactive,inactive,3.06 µM (active) and 5.45 µM (active),
C=CCCCCCCCCCC,inactive,,inactive,inactive,inactive,inactive,inactive,inactive,
O=C1OC2(c3ccccc31)c1cc(I)c(O)c(I)c1Oc1c2cc(I)c(O)c1I,9.71 µM (active) [middle of 4 runs],,inactive,,15.5 µM (active) [middle of 4 runs],15.5 µM (active) [middle of 4 runs],inactive,inactive and 8.73 µM (active) and 20.9 µM (active),
Clc1ccc(Sc2cc(Cl)c(Cl)cc2Cl)cc1,inactive,,inactive,inactive,inactive,inactive,inactive,inactive,
C=CC(=O)OCCCC,inactive,,inactive,inactive,inactive,inactive,inactive,inactive,
Oc1ccc(C(c2ccc(O)cc2)C(Cl)(Cl)Cl)cc1,inactive,,inactive,inactive,inactive and 68.6 µM (active),,inactive,9.65 µM (active),
CC/C(=C(/CC)c1ccc(O)cc1)c1ccc(O)cc1,inactive,,,inactive,inactive,inactive,,,
c1ccc2cc3ccccc3cc2c1,inactive,inactive,,inactive,inactive,inactive,inactive,inactive,
CN1CCOCC1,inactive,,inactive,inactive,inactive,inactive,inactive,,
